From PubChem BioAssay AID1220 (Sanford-Burnham Center for Chemical Genomics, 2008)
Among all 190,000 compounds or so, about 1,300 (0.68%) were called active. The sample as a whole holds a higher share of actives than the screen did. Values without a mark were called inactive. Rule as the data show it: active = inhibition above about 50%; inactive = the rest.

Target: Mannose-6-phosphate isomerase (Homo sapiens) (UniProt P34949)
Assay: MPI inhibition at elevated mannose 6-phosphate – biochemical, fluorescence intensity, high mannose 6-phosphate, primary screen (AID 1220)
Details: recombinant PMI enzyme, coupled fluorescence intensity; at 20 µM; hits give high values

Sequence of Mannose-6-phosphate isomerase (Homo sapiens) (P34949 whole entry, looked up): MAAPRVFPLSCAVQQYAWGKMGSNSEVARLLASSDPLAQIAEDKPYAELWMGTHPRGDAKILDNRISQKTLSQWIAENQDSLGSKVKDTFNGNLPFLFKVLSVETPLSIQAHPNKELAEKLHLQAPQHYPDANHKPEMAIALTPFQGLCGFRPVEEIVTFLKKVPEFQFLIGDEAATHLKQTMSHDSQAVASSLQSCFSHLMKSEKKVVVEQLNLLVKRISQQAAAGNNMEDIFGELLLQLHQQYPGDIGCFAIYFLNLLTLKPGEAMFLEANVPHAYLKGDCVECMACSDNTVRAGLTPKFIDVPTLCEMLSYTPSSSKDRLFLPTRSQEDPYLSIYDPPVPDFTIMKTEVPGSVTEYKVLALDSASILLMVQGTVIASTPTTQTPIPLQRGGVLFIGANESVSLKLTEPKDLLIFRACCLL

| SMILES | inhibition |
| --- | --- |
| CC(=O)N1CCCN(Cc2cn(-c3ccc(C)cc3)nc2-c2cccc(C)c2)CC1 | 9.1% |
| CC1CCc2c(sc(NC(=O)CSc3nnc(-c4ccccc4)o3)c2C#N)C1 (centres undefined) | 57.2% (active) |
| COc1ccc2c(c1)-c1nc(NC(=O)c3cccs3)sc1CC2 | -22.3% |
| CCCc1nc(N)c(C#N)c(N)c1C#N | 3.2% |
| O=S1(=O)N=C(N2CCc3ccccc3C2)c2ccccc21 | -8.5% |
| COc1c(C)cccc1C(=O)NC(=S)Nc1ccc2c(c1)Cc1ccccc1-2 | 8.2% |
| O=C1S/C(=C\c2ccc(N3CCOCC3)o2)C(=O)N1Cc1c(F)cccc1Cl | 56.3% (active) |
| COCC(C)NC(=O)C(C)Oc1ccccc1 (centres undefined) | -3.4% |
| CC1(C)Cc2ccccc2C2=C(C(=O)N3CCCCCC3)C(=O)C(=O)N21 | 60.5% (active) |
| CCC(NC(=O)CCc1ccccc1)c1ccccc1 (centres undefined) | 0.5% |
| O=C(CCN1CCN(S(=O)(=O)c2ccc(Br)cc2)CC1)Nc1ccccc1F | -6.1% |
| N#CC(=C=[N-])C1=C(C#N)C(c2ccccc2F)C([n+]2ccccc2)C(O)(C2CC2)N1 (centres undefined) | 21.1% |
| O=C(O/N=C1\CCCc2ccccc21)c1cccc(Cl)c1 | 7.1% |
| Nc1cc(-c2ccc(Br)cc2)nn1S(=O)(=O)c1cccc2nsnc12 | 11.3% |
| O=[N+]([O-])c1cc(Cl)c2cccnc2c1O | 47.2% |
| COc1ccc(CCNC(=O)CCCn2nc(C)c([N+](=O)[O-])c2C)cc1OC | 8.3% |
| O=S(=O)(c1ccc(NC(=S)Nc2ccccc2)cc1)N1CCOCC1 | -2.7% |
| CCc1cc(C(=O)N2CCCC(CCC(=O)NCc3cccc(OC)c3)C2)no1 (centres undefined) | -5.8% |
| COc1ccc(N2CC(NC(=O)Nc3ccccc3)CC2=O)cc1 (centres undefined) | -16.3% |
| CN1C(=S)SC(N(O)C(=O)Nc2cccc3ccccc23)C1(C)C (centres undefined) | 62.9% (active) |
| CCn1ncc(NC(=S)NCCc2ccccc2)c1C(N)=O | 5.4% |
| O=[N+]([O-])c1ccc(N2CCOCC2)cc1SCc1ccco1 | 68.5% (active) |
| COc1ccc(CC(=O)Nc2cccc(SC)c2)cc1 | 1.7% |
| CCN(CC)S(=O)(=O)c1cccc(C(=O)OCC(=O)NC(C)c2ccccc2)c1 (centres undefined) | -2.8% |
| Nc1ccc2c(C(F)(F)F)cc(C(F)(F)F)nc2n1 | 53.7% (active) |

| SMILES | inhibition |
| --- | --- |
| COc1ccc([N+](=O)[O-])cc1NC(=O)CC(c1ccccc1)c1ccccc1 | 7.4% |
| CCCN=Cc1c(CCC)[nH]n(-c2nc3ccccc3s2)c1=O | 4.7% |
| Oc1ccc(/C=N/NC(=S)Nc2cccnc2)cc1O | 6.3% |
| CCOC(=O)c1ccc(NC(=O)Nc2ccc3c4c(cccc24)C(=O)N3CC)cc1 | 53.1% (active) |
| CCCc1nc2c(sc3nc4c(cc32)COC(C)(C)C4)c(=O)n1CCN(CC)CC | -0.7% |
| Cc1[nH]c(=S)sc1Cc1ccc(F)cc1 | 6.5% |
| CCCc1ccc(C#N)c(SC2CC(=O)N(c3ccc(OC)cc3)C2=O)n1 (centres undefined) | 40.6% |
| COc1ccc2[nH]c(=O)c(CN(Cc3cccs3)C(=S)Nc3cccc(C)c3)cc2c1 | 5% |
| Fc1ccc(NC(=S)Nc2cccc3cnccc23)cc1 | -10.5% |
| COc1ccc(NC(=O)c2cc(OC)c(OC)c(OC)c2)cn1 | 8.4% |
| CCOCCCNC(=S)Nc1cc(OCC)c(NC(=O)c2ccco2)cc1OCC | 44.5% |
| COc1cc(/C=C(\C#N)C(=O)c2c(C)[nH]c3ccccc23)cc(OC)c1OC | 10.2% |
| O=C(NCc1ccccc1)Nc1cccn(Cc2ccccc2F)c1=O | 20.5% |
| N#CC1(C#N)CC(C=O)=C(N)C1(C#N)CC(=O)C12CC3CC(CC(C3)C1)C2 (centres undefined) | 32.5% |
| COc1ccc(N2CCN(c3nc4ccccn4c(=O)c3C=O)CC2)cc1 | 42.4% |
| COc1ccc(C(=O)Nc2cc(OC)cc(OC)c2)cc1 | 10% |
| Oc1oc(-c2cccc3ccccc23)nc1/C=N/c1nccs1 | 9.5% |
| Cc1ccc(C(=O)OCC(=O)Nc2ccccc2C(F)(F)F)cc1S(=O)(=O)N1CCOCC1 | 3.2% |
| CCOc1ccccc1N(CC(=O)NC1CCCCC1)C(=O)c1nsc(Cl)c1Cl | 8.5% |
| Cc1cc(NC(=O)COC(=O)CCCOc2ccc(Cl)cc2C)no1 | 4.5% |
| CC1(N2CCOCC2)C(=O)c2ccccc2C1=O | -17.3% |
| COc1ccc(Nc2nc(C)c(-c3ccccc3)s2)cc1 | 6.2% |
| CC1=CC(C)(C)Nc2ccc(OS(=O)(=O)c3ccc(C)cc3)cc21 | 51.5% (active) |
| CCCC(=O)c1ccc(N2CCN(S(=O)(=O)c3ccccc3)CC2)c(F)c1 | 9.7% |
